± gives the standard deviation of the averaged measurements. Targets with the largest changes are over-represented here; the source holds about 5,400 in all.

Compound in this assay: Nc1nc2c(ncn2[C@@H]2O[C@H](COP(=O)(O)OP(=O)(O)OP(=O)(O)O)[C@@H](O)[C@H]2O)c(=O)[nH]1 [guanosine triphosphate]
Kind of assay: NP40-soluble protein abundance relative to vehicle (solubility fold change) (ratio); higher = more soluble protein in presence of GTP. Here is the method: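 Solubility proteome profiling in Jurkat crude lysate. Lysate was treated with Mg-GTP (0.1-10 mM) for 10 min at room temperature and 3 min at 37 °C, then solubilised with 0.8% NP40 and benzonase, followed by ultracentrifugation. Proteins were quantified by TMT10 LC-MS/MS; the value is the NP40-soluble abundance relative to the NP40-processed vehicle, from 3 independent experiments.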

Chain of UniProt P54577 (P54577 whole entry): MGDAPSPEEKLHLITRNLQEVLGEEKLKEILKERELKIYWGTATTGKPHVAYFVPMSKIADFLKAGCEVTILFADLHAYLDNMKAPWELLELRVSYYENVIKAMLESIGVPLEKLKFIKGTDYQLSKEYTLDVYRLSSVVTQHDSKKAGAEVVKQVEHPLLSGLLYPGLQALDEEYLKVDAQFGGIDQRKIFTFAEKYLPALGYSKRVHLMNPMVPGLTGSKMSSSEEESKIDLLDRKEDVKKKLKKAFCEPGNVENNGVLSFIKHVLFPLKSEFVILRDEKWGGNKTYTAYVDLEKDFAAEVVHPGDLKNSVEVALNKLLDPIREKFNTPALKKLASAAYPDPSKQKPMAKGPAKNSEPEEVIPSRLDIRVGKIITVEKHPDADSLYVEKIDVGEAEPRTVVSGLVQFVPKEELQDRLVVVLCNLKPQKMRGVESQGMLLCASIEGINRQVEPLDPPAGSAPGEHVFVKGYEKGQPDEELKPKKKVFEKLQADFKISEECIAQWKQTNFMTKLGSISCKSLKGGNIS
Chain of UniProt O95232 (O95232 whole entry, one chain of several): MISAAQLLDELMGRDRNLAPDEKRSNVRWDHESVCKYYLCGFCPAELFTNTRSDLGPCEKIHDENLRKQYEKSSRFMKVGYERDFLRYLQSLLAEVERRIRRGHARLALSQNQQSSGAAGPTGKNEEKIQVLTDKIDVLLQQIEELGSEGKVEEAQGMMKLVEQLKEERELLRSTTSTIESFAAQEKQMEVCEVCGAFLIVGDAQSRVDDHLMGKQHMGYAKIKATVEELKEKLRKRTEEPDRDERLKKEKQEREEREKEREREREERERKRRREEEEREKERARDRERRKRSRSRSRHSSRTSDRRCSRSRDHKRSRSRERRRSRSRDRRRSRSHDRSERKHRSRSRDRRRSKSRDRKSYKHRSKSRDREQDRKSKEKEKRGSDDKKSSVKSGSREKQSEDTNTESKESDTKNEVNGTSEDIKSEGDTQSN
Chain of UniProt P49427 (P49427 whole entry): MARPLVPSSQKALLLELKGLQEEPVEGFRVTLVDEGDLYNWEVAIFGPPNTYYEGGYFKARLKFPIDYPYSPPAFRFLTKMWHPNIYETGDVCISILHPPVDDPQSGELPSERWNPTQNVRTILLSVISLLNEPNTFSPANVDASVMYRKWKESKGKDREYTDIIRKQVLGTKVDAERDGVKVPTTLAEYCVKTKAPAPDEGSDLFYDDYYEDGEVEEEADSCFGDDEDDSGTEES
Chain of UniProt P30622 (P30622 whole entry): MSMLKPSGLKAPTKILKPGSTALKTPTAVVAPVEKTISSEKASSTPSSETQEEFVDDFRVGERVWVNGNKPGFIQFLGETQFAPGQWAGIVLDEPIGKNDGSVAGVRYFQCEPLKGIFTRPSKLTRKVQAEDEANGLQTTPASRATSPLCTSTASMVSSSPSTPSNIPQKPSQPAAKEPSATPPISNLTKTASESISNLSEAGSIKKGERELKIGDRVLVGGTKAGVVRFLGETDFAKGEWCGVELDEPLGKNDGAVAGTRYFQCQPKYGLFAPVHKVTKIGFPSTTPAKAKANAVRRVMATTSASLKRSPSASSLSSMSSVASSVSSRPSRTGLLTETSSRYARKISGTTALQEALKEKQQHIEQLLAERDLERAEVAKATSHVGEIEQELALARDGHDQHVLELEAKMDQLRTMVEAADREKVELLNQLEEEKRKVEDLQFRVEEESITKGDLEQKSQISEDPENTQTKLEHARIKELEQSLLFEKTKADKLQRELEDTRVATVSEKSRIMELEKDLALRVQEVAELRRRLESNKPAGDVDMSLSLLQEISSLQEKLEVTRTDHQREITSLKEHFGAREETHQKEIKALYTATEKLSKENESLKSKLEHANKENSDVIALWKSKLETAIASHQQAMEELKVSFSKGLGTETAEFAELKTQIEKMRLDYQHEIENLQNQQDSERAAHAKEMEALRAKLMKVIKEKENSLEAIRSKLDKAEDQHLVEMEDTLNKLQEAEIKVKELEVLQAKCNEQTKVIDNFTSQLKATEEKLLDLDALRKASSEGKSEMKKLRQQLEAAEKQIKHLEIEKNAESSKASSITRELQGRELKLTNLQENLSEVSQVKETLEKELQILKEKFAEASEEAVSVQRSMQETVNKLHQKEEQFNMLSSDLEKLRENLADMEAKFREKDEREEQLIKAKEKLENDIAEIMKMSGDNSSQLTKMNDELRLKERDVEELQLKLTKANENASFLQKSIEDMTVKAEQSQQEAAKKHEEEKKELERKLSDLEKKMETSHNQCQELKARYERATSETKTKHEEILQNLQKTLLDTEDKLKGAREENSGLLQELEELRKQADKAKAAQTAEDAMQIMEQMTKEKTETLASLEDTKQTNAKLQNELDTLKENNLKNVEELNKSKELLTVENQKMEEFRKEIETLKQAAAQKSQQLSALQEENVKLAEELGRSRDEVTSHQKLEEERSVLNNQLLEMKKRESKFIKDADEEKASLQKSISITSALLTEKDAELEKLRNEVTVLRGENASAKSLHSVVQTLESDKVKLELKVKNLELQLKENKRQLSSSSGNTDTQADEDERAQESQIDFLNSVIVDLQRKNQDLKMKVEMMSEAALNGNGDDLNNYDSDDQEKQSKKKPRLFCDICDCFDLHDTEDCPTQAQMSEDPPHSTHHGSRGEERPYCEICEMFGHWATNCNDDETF
Chain of UniProt P09874 (P09874 whole entry): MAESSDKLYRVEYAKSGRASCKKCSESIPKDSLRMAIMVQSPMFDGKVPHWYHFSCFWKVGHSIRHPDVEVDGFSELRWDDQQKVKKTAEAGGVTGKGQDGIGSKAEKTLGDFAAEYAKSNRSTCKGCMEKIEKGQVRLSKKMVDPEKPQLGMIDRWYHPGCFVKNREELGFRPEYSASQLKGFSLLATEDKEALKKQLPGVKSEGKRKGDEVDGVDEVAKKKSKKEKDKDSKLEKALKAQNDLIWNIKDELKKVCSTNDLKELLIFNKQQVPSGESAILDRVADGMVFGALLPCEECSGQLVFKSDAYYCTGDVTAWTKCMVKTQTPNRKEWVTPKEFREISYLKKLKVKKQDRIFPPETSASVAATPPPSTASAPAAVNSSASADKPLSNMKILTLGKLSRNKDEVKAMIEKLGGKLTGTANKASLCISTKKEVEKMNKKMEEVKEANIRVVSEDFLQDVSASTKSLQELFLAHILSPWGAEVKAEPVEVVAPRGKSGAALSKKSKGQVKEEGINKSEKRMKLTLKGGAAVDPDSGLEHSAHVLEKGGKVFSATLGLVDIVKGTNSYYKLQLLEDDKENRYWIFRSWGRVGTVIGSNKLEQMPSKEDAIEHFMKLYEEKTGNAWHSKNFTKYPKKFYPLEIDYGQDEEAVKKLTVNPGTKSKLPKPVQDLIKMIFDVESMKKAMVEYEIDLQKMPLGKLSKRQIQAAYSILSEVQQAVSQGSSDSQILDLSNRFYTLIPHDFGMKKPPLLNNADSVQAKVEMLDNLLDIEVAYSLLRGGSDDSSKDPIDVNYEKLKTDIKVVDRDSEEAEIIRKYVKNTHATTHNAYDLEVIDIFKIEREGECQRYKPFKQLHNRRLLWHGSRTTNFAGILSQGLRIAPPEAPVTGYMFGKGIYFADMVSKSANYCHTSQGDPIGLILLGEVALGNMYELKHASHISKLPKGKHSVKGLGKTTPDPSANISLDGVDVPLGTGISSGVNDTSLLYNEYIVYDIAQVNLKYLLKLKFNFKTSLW

With CDC34 (UniProt P49427), the NP40-soluble protein abundance by setting is: (concentration: 0.1mM) 1.69 ± 0.2; (concentration: 0.5mM) 1.07 ± 0.037; (concentration: 1mM) 1.79 ± 0.077; (concentration: 2mM) 1.15 ± 0.11; (concentration: 4mM) 1.16 ± 0.092; (concentration: 6mM) 1.12 ± 0.1. In addition, the NP40-soluble protein abundance was found to be 1.01 ± 0.078 (concentration: 8mM) and 1.06 ± 0.084 (concentration: 10mM).
For the target UniProt P30622|P30622-1, the NP40-soluble protein abundance came out at 0.996 ± 0.068 (concentration: 0.1mM); 1 ± 0.086 (concentration: 0.5mM); 1.01 ± 0.08 (concentration: 1mM); 0.97 ± 0.11 (concentration: 2mM); 0.953 ± 0.076 (concentration: 4mM); 0.954 ± 0.069 (concentration: 6mM). The NP40-soluble protein abundance by setting is: (concentration: 8mM) 1 ± 0.088; (concentration: 10mM) 1.01 ± 0.11.
For PARP1 (UniProt P09874), the NP40-soluble protein abundance runs as follows: (concentration: 0.1mM) 1.02 ± 0.026; (concentration: 0.5mM) 1.05 ± 0.034; (concentration: 1mM) 1.05 ± 0.033; (concentration: 2mM) 1.15 ± 0.052; (concentration: 4mM) 1.31 ± 0.069; (concentration: 6mM) 1.43 ± 0.054. Further, the NP40-soluble protein abundance reads like this: (concentration: 8mM) 1.47 ± 0.043; (concentration: 10mM) 1.5 ± 0.028.
Consider J3KPP4|O95232|H0YA81 (UniProt O95232), for which the NP40-soluble protein abundance is 1.13 ± 0.027 (concentration: 0.1mM); 1.45 ± 0.062 (concentration: 0.5mM); 1.54 ± 0.1 (concentration: 1mM); 1.54 ± 0.095 (concentration: 2mM); 1.56 ± 0.12 (concentration: 4mM); 1.63 ± 0.13 (concentration: 6mM). Also, the NP40-soluble protein abundance (concentration: 8mM) came to 1.72 ± 0.19 and the NP40-soluble protein abundance (concentration: 10mM) worked out at 1.74 ± 0.18.
Consider YARS (UniProt P54577), for which the NP40-soluble protein abundance by setting is: (concentration: 0.1mM) 0.952 ± 0.037; (concentration: 0.5mM) 0.969 ± 0.029; (concentration: 1mM) 0.92 ± 0.042; (concentration: 2mM) 0.878 ± 0.048; (concentration: 4mM) 0.864 ± 0.061; (concentration: 6mM) 0.874 ± 0.048. Further, the NP40-soluble protein abundance reads like this: (concentration: 8mM) 0.872 ± 0.043; (concentration: 10mM) 0.849 ± 0.066.

Values taken from the supplement of paper PMC6411743.
